The whole screen tested about 5,500 compounds, of which about 2,000 (36%) were called active. Roughly 18% stayed inconclusive and do not appear here. Rule as the data show it: active = normalized growth mostly below about 0.91 (no sharp cut-off); inconclusive = no clear call, values can overlap the other calls; inactive = mostly above about 0.92. Some of the results follow.
Experiment: chemical genetic growth profiling, strain panel (AID 1159580);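 also: tested at 20 µM; growth read once vehicle control cultures reached saturation at 30 °C; 1 = growth at the plate median or of vehicle wells; lower values mean less growth of the strain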
Conditions: growth OD

Measured: normalized growth

COc1cc([C@@H]2c3cc4c(cc3[C@H](O)[C@H]3COC(=O)[C@@H]23)OCO4)cc(OC)c1OC
inactive: S. cerevisiae deletion strains, locus YKL009W, strain mrt4, hits give low values 1 | S. cerevisiae deletion strains, locus YKL068W, hits give low values 0.977 | S. cerevisiae deletion strains, locus YKL085W, strain MDH1 (second series), hits give low values 1 | S. cerevisiae deletion strains, locus YKL085W, strain MDH1, hits give low values 1 | S. cerevisiae deletion strains, locus YKL160W, strain elf1, hits give low values 1.02 | S. cerevisiae deletion strains, locus YKR001C, strain vps1, hits give low values 0.978 | S. cerevisiae deletion strains, locus YKR026C, strain gcn3, hits give low values 1.02 | S. cerevisiae deletion strains, locus YKR091W, strain srl3, hits give low values 1.02 | S. cerevisiae deletion strains, locus YLL001W, strain dnm1, hits give low values 1.01 | S. cerevisiae deletion strains, locus YLL026W, hits give low values 1.01 | S. cerevisiae deletion strains, locus YLL041C, strain sdh2, hits give low values 1.02 | S. cerevisiae deletion strains, locus YLR027C, strain aat2, hits give low values 1.03 | S. cerevisiae deletion strains, locus YLR039C, strain RIC1, hits give low values 0.996 | S. cerevisiae deletion strains, locus YLR058C, strain SHM2, hits give low values 1.01 | S. cerevisiae deletion strains, locus YLR102C, strain apc9, hits give low values 0.984 | S. cerevisiae deletion strains, locus YLR113W, strain HOG1, hits give low values 0.997 | S. cerevisiae deletion strains, locus YLR221C, strain rsa3, hits give low values 0.999 | S. cerevisiae deletion strains, locus YLR258W, strain gsy2, hits give low values 1.02 | S. cerevisiae deletion strains, locus YLR262C, strain YPT6 (second series), hits give low values 1.04 | S. cerevisiae deletion strains, locus YLR262C, strain YPT6, hits give low values 0.991 | S. cerevisiae deletion strains, locus YLR268W, strain sec22, hits give low values 0.971 | S. cerevisiae deletion strains, locus YLR320W, strain mms22, hits give low values 1.01 | S. cerevisiae deletion strains, locus YLR330W, strain CHS5, hits give low values 0.998 | S. cerevisiae deletion strains, locus YLR342W, strain FKS1 (second series), hits give low values 1.02 | S. cerevisiae deletion strains, locus YLR342W, strain FKS1, hits give low values 1.02 | S. cerevisiae deletion strains, locus YLR357W, strain rsc2, hits give low values 1.02 | S. cerevisiae deletion strains, locus YLR370C, strain arc18, hits give low values 1.03 | S. cerevisiae deletion strains, locus YLR371W, strain rom2, hits give low values 0.972 | S. cerevisiae deletion strains, locus YLR384C, strain iki3, hits give low values 1.02 | S. cerevisiae deletion strains, locus YLR418C, strain cdc73, hits give low values 1.05 | S. cerevisiae deletion strains, locus YML016C, strain PPZ1, hits give low values 0.997 | S. cerevisiae deletion strains, locus YML032C, strain rad52, hits give low values 1.02 | S. cerevisiae deletion strains, locus YML120C, strain ndi1, hits give low values 1.01 | S. cerevisiae deletion strains, locus YML124C, strain tub3, hits give low values 0.993 | S. cerevisiae deletion strains, locus YMR058W, strain fet3, hits give low values 1.02 | S. cerevisiae deletion strains, locus YMR078C, strain ctf18, hits give low values 0.991 | S. cerevisiae deletion strains, locus YMR125W, strain sto1, hits give low values 1.02 | S. cerevisiae deletion strains, locus YMR129W, hits give low values 1.02 | S. cerevisiae deletion strains, locus YMR205C, strain PFK2, hits give low values 1.02 | S. cerevisiae deletion strains, locus YMR223W, strain ubp8, hits give low values 1.01 | S. cerevisiae deletion strains, locus YMR231W, strain pep5, hits give low values 1.03 | S. cerevisiae deletion strains, locus YMR263W, strain SAP30, hits give low values 1.01 | S. cerevisiae deletion strains, locus YMR307W, strain GAS1, hits give low values 1.05 | S. cerevisiae deletion strains, locus YNL067W, strain RPL9B, hits give low values 1.01 | S. cerevisiae deletion strains, locus YNL071W, strain lat1, hits give low values 1.02 | S. cerevisiae deletion strains, locus YNL153C, strain GIM3, hits give low values 1.03 | S. cerevisiae deletion strains, locus YNL183C, strain NPR1, hits give low values 0.904 | S. cerevisiae deletion strains, locus YNL209W, strain ssb2, hits give low values 1.01 | S. cerevisiae deletion strains, locus YNL233W, strain BNI4, hits give low values 1.01 | S. cerevisiae deletion strains, locus YNL248C, strain rpa49, hits give low values 1.01 | S. cerevisiae deletion strains, locus YNL250W, strain rad50, hits give low values 0.95 | S. cerevisiae deletion strains, locus YNL271C, strain bni1, hits give low values 0.993 | S. cerevisiae deletion strains, locus YNL298W, strain CLA4, hits give low values 0.997 | S. cerevisiae deletion strains, locus YNL307C, strain MCK1, hits give low values 0.992 | S. cerevisiae deletion strains, locus YNL322C, strain KRE1 (second series), hits give low values 1.01 | S. cerevisiae deletion strains, locus YNL322C, strain KRE1, hits give low values 1 | S. cerevisiae deletion strains, locus YNR049C, strain mso1, hits give low values 1.02 | S. cerevisiae deletion strains, locus YNR052C, strain pop2, hits give low values 1.01 | S. cerevisiae deletion strains, locus YOL012C, strain htz1 0.992 | S. cerevisiae deletion strains, locus YOL147C, strain pex11, hits give low values 0.993 | S. cerevisiae deletion strains, locus YOR001W, strain rrp6, hits give low values 1.04 | S. cerevisiae deletion strains, locus YOR061W, strain CKA2, hits give low values 1 | S. cerevisiae deletion strains, locus YOR069W, strain VPS5, hits give low values 0.991 | S. cerevisiae deletion strains, locus YOR070C, strain gyp1, hits give low values 1.02 | S. cerevisiae deletion strains, locus YOR080W, strain dia2, hits give low values 1.03 | S. cerevisiae deletion strains, locus YOR083W, strain WHI5, hits give low values 1.02 | S. cerevisiae deletion strains, locus YOR106W, strain vam3, hits give low values 1.04 | S. cerevisiae deletion strains, locus YOR136W, strain idh2, hits give low values 0.98 | S. cerevisiae deletion strains, locus YOR144C, strain elg1, hits give low values 1 | S. cerevisiae deletion strains, locus YOR184W, strain ser1, hits give low values 0.999 | S. cerevisiae deletion strains, locus YOR231W, strain MKK1, hits give low values 0.996 | S. cerevisiae deletion strains, locus YOR265W, strain rbl2, hits give low values 1.02 | S. cerevisiae deletion strains, locus YOR270C, strain vph1, hits give low values 1.03 | S. cerevisiae deletion strains, locus YOR290C, strain snf2, hits give low values 1.01 | S. cerevisiae deletion strains, locus YOR316C, strain cot1, hits give low values 0.995 | S. cerevisiae deletion strains, locus YPL051W, strain arl3, hits give low values 1.02 | S. cerevisiae deletion strains, locus YPL055C, strain LGE1, hits give low values 1.02 | S. cerevisiae deletion strains, locus YPL078C, strain atp4, hits give low values 1.02 | S. cerevisiae deletion strains, locus YPL106C, strain sse1, hits give low values 1 | S. cerevisiae deletion strains, locus YPL240C, strain hsp82, hits give low values 1.02 | S. cerevisiae deletion strains, locus YPL241C, strain CIN2, hits give low values 1 | S. cerevisiae deletion strains, locus YPL256C, strain CLN2, hits give low values 0.967 | S. cerevisiae deletion strains, locus YPR119W, strain clb2, hits give low values 0.986 | S. cerevisiae deletion strains, locus YPR141C, strain kar3, hits give low values 0.988 | S. cerevisiae deletion strains, locus YPR163C, strain tif3, hits give low values 0.996 | S. cerevisiae deletion strains, locus YPR167C, strain met16, hits give low values 0.989 | S. cerevisiae deletion strains, strain wtn01, hits give low values 0.945 | S. cerevisiae strains, strain wild type, hits give low values 1.02

From PubChem BioAssay AID1159580 (chemical genetic matrix, 2015)
